A selection: hits, their analogues and other compounds. The true share with any hit is near 4.6%.
GAA850 FXN act: FXN promoter activators, primary screen, cell-based, luciferase luminescence, HEK293 lucGAA850 | HEK293 lucGAA850 FXN promoter luciferase reporter, 24 h; percent of 10 µM SAHA response | activation, % at 6 µM | 360,000 tested, 0.56% active;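 active = activation above the average of all compounds screened plus 3 SD, cutoff fixed separately per campaign, cut at about 7.5% in these data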;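 note: 0% = DMSO wells and 100% = 10 µM SAHA wells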
AHR act: AHR activators, primary screen, cell-based, luminescence, luciferase reporter, human | AHR-responsive luciferase reporter cells | activation, % at 5 µM | 320,000 tested, 2.5% active | AID 2796, 2010; in the data active = activation above about 47%;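 note: 0% = vehicle wells and 100% = reference agonist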
HSF1 inhib: HSF1 inhibitors in luciferase reporter cells, primary screen, cell-based, NIH3T3, luminescence; activity change, negative = inhibition, % at 7.5 µM (by protocol); AID 2098, 2009; 300,000 tested, 0.77% active; NIH3T3-HGL HSE-luciferase, MG132-induced, luminescence 8 h; hits give low values;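 active = more than half of replicate wells show activity change below -50%, luminescence cut by over half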;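 note: luciferase reports HSF-1 transcriptional activity via heat shock element; 0% = median of DMSO wells and -100% = zero luminescence signal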
HSF-1 act: HSF-1 activators, primary screen, NIH3T3-HGL cells, MG132 stress, luminescence, single point; activation, % at 9 µM; NIH3T3-HGL HSF-1 luciferase reporter, 8 h; 100% = twice DMSO control signal; 300,000 tested, 1.7% active; AID 504408, 2011;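 active = mean replicate activation of at least 50% with a set share of replicates each reaching 50%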;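 note: 0% = median of the neutral control wells and 100% = twice that signal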
The depositor's hits bear a star; / = no result shown.

SMILES | GAA850 FXN act | AHR act | HSF1 inhib | HSF-1 act
COc1ccc(NC(=O)c2cccnc2)cc1 | 4 | 0 | 6 | -5
CCN(CC)C(=O)CSc1nnc(-c2cccnc2)n1CCc1ccccc1 | 2 | -1 | -3 | -6
COc1ccc(C(=O)N2CCC(C(=O)c3ccc(F)cc3)CC2)cc1 | -1 | 2 | -5 | -6
COc1ccc2nc(NC(=O)CN3CCN(C)CC3)sc2c1 | 3 | 9 | -3 | 19
Cc1cccc(NC(=O)CSc2nnc(CNC(=O)c3ccc(S(=O)(=O)N(C)C)cc3)n2-c2cccc(C)c2)c1 | -5 | -1 | -3 | -3
Cn1cccc1C(=O)C(=O)Nc1ccc(Cl)cc1 | 2 | -4 | 18 | 36
O=c1[nH]nc(Cc2ncc(C(F)(F)F)cc2Cl)c2ccccc12 | 1 | 2 | -1 | 1
Cc1ccc(OCC(=O)N/N=C/c2cccnc2)cc1 | 0 | 9 | -3 | 2
O=C(N/N=C\c1cn[nH]c1-c1ccccc1)c1cccs1 | 3 | 30 | -74* | -80
O=C(COC(=O)c1ccc([N+](=O)[O-])o1)NCCc1ccccc1 | -1 | 1 | / | /
CCN(CC)S(=O)(=O)N1CCC(C(=O)NCCN2CCOCC2)CC1 | 0 | 1 | -14 | 7
NC(=S)N=Nc1c(O)[nH]c2c(Br)cc(Br)cc12 | 0 | 63* | 13 | 30
CCc1nc(Nc2cccc(O)c2)c2oc3ccccc3c2n1 | -4 | / | -6 | 12
Cc1ccc(C2CCN(C(=S)NC(C)(C)C)C2)cc1 (stereo unspecified) | 4 | 5 | -66* | -75
CCN1CCN(CC(O)COc2ccc(Cl)cc2)CC1 (stereo unspecified) | 0 | 10 | -4 | 20
O=C(N/C(=C/c1ccccc1Cl)C(=O)N1CCOCC1)c1ccccc1 | -3 | -1 | / | /
Cc1cc(NC(=S)NC(=O)CC(C)C)ccc1Br | 3 | 64* | 7 | 13
CC(C)CCSc1nc2ccccc2[nH]1 | 3 | -1 | 48 | 65*
COc1ccccc1C(=O)N/C(=C\c1cn(S(=O)(=O)N(C)C)c2ccccc12)C(=O)NCCN1CCOCC1 | -1 | 0 | -80* | -83
CC(=O)c1cccc(N(CC(=O)Nc2ccc(F)cc2F)S(C)(=O)=O)c1 | 2 | -3 | 10 | 55*
Cc1nc(Nc2ccccc2)sc1-c1ccccc1 | 6 | 72* | 46 | 59*
COc1ccc2cc(CN(Cc3ccco3)C(c3nnnn3C3CCCCC3)C(C)C)c(=O)[nH]c2c1 (stereo unspecified) | 3 | 1 | 27 | 70*
O=C(Nc1cccn2ncnc12)C(F)(F)F | 2 | 3 | 19 | 63*
CCC(C)n1cnc2c(c1=O)c1nc3ccccc3nc1n2Cc1ccc(OC)cc1 (stereo unspecified) | 0 | 0 | 37 | 104*
O=C1c2ccccc2C(=O)C1Cc1cccc2ccccc12 | -1 | 61* | 2 | 16
SMILES | GAA850 FXN act | AHR act | HSF1 inhib | HSF-1 act
CC(C)CCNC(=O)c1cc(S(=O)(=O)N2CCc3ccccc32)cn1C | 0 | 3 | 1 | 6
CC(C(=O)Nc1ccc2nccnc2c1)N1C(=O)C2C3C=CC(C3)C2C1=O (stereo unspecified) | 0 | 2 | -1 | 8
COc1ccccc1NC(=O)Nc1cc(NC(=O)Nc2ccccc2OC)c(C)nc1C | 0 | 49* | 1 | -7
O=C(/C=C/c1cccc(Br)c1)N1CCN(c2cccc(C(F)(F)F)c2)CC1 | 0 | -3 | 5 | 3
N/C(Cc1nc(-c2ccc(Br)cc2)cs1)=N\O | 2 | 54* | 17 | 55*
Cc1cc(C)n2nc(N)c(N=Nc3cccc(Cl)c3)c2n1 | 4 | 24 | 7 | 56*
COc1ccccc1CNC(=O)Cn1ccc2cc(S(=O)(=O)N3CCCC3)ccc21 | 0 | 2 | -4 | -6
COc1cc(/C=C(\C#N)C(=O)Nc2cccc(C(=O)O)c2)ccc1OCc1ccc(Cl)cc1 | 4 | 2 | 75 | 113*
Cc1ccc(-c2cc(-c3ccc4c(c3)OCO4)c(C#N)c(N)n2)o1 | -2 | 75* | 4 | 12
CCN(CC)Cc1c(O)ccc2c1O/C(=C\C=C\c1ccccc1)C2=O | -12 | -4 | 82 | 116*

Source: PubChem
